# PubChem BioAssay (NCATS)
# Values without a mark were called inactive. Calls of active or inactive are those of the source. The call rests on the fitted dose curve; in most records, active means well fitted curve in the direction sought with a large enough effect; inactive means no such curve, though single readings can be large or run the other way.
# Target: Alpha-galactosidase (Coffea arabica) (UniProt Q42656)
# Assay: Counterscreen for Glucocerebrosidase Inhibitors: qHTS Assay for Coffee Bean alpha-Galactosidase at pH 5.9 (AID 998);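 further: plate controls were uninhibited enzyme for no effect and no-enzyme basal signal for full effect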
# Details: coffee bean alpha-galactosidase enzyme assay; series mostly up to 76.9 µM; activity, negative = inhibition: at the top concentration
# In short: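 Green coffee bean enzyme (2 nM final) was incubated with compounds (0.7 nM–77 uM) and 4-methylumbelliferyl alpha-D-galactopyranoside (80 uM) in citrate buffer pH 5.9, 20 min at room temperature. High-pH stop; fluorescence 365/440 nm; AC50 from Hill fits.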
# Alpha-galactosidase (Coffea arabica), sequence (Q42656 whole entry, looked up): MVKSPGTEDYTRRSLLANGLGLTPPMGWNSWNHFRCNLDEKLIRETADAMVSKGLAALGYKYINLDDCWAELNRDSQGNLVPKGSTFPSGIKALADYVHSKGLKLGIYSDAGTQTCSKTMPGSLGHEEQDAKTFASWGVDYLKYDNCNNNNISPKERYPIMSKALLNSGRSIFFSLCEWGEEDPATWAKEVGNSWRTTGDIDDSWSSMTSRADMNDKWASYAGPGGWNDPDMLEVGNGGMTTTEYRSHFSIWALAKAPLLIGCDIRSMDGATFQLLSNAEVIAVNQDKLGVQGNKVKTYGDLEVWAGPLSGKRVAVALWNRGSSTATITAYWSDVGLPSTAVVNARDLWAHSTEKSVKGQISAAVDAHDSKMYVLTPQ
Structure (SMILES),"activity, negative = inhibition [%]",outcome
CN1Cc2c(N)cccc2[C@H](c2ccccc2)C1,-2.68,
Oc1cc(O)cc(/C=C\c2ccc(O)c(O)c2)c1,-0.672,
C=CCN1CCc2c(cc(O)c(O)c2Br)[C@H](c2ccccc2)C1,-2.14,
CNc1ncnc2c1ncn2[C@H]1C[C@@H](OP(=O)(O)O)[C@H](COP(=O)(O)O)O1,2.29,
CN(C)CC[C@@H](c1ccccc1)c1ccccn1,-1.12,
OC[C@H]1O[C@@H](n2cnc3c(NCCc4ccccc4)ncnc32)[C@H](O)[C@H]1O,1.26,
COc1cc2nc(N3CCN(C(=O)[C@H]4CCCO4)CC3)nc(N)c2cc1OC,1.42,
CCCN1C[C@@H](CSC)C[C@H]2c3cccc4[nH]cc(c34)C[C@@H]21,-2.73,
C=C(C)[C@@H]1CC=C(C(=O)O)CC1,-0.661,
C[C@@H](C(=O)O)c1cccc(C(=O)c2ccccc2)c1,2.73,
C[C@@H]1COc2c(N3CCN(C)CC3)c(F)cc3c(=O)c(C(=O)O)cn1c23,-0.165,
COc1cc(=O)n(C)c2c(OC[C@@H](O)C(C)(C)O)cccc12,2.82,
CN1CCc2cccc3c2[C@@H]1Cc1ccc(O)c(O)c1-3,-2.19,
C[C@@]12C(=O)OC(=O)[C@@]1(C)[C@H]1CC[C@@H]2O1,-1.12,
O=c1ccn([C@@H]2O[C@@H](COP(=O)(O)OP(=O)(O)O)[C@H](O)[C@@H]2O)c(=O)[nH]1,1.08,
Cc1ccccc1N1CCN(S(=O)(=O)C[C@@]23CC[C@H](C[C@H]2NC(=O)[C@@H](N)CCS(C)(=O)=O)C3(C)C)CC1,-1.7,
Nc1nc(Nc2ccccc2)nc2c1ncn2[C@@H]1O[C@@H](CO)[C@H](O)[C@@H]1O,-0.325,
OC[C@@H]1O[C@H](O)[C@@H](Cl)[C@H](O)[C@@H]1O,3.13,
C=C1C(=O)O[C@@H]2[C@@H]1CC/C(C)=C\CC[C@@]1(C)O[C@H]21,-1.46,
Nc1ncnc2c1nc(Br)n2[C@@H]1O[C@H]2COP(=O)(O)O[C@@H]2[C@H]1O,-2.52,

Structure (SMILES),"activity, negative = inhibition [%]",outcome
O=C1c2c(O)cc(O)cc2O[C@@H](c2ccc(O)c(O)c2)[C@H]1O,-4.21,
N[C@]1(C(=O)O)CCc2cc(C(=O)O)ccc21,0.0687,
Nc1nc(SCc2ccc([N+](=O)[O-])cc2)c2ncn([C@@H]3O[C@@H](CO)[C@@H](O)[C@H]3O)c2n1,3.03,
COc1ccc(CCN(C)CCC[C@@](C#N)(c2ccc(OC)c(OC)c2)C(C)C)cc1OC,-1.36,
COC(=O)[C@H]1[C@H]2C[C@H]3c4[nH]c5ccccc5c4CCN3C[C@@H]2CC[C@@H]1O,,inactive
CCCCCCCCCCCCCCCCCCNC(=O)OC[C@@H](COP(=O)([O-])OCC[n+]1ccsc1)OC,-2.05,
Nc1ncnc2c1ncn2[C@@H]1O[C@@H](C(=O)NC2CC2)[C@H](O)[C@@H]1O,1.99,
CCN(Cc1ccncc1)C(=O)[C@@H](CO)c1ccccc1,0.586,
Oc1cc2c(c(Cl)c1O)CCNC[C@H]2c1ccccc1,0.658,
O=C(/C=C\c1ccc(O)c(O)c1)OCCc1ccccc1,-3.8,
C[C@@]12CCC(=O)C=C1CC[C@@H]1[C@@H]2[C@H](O)C[C@]2(C)[C@@H]1CC[C@]2(O)C(=O)COC(=O)CCC(=O)O,3.29,
O=C(O)[C@H]1CCCNC1,-0.73,
O=C(NCCNC[C@@H](O)COc1ccc(O)cc1)N1CCOCC1,6.25,
O=C(O)[C@H]1CCCN(CCC=C(c2ccccc2)c2ccccc2)C1,-0.355,
CCCCCCCCCCCCCCCC(=O)NC[C@@H](COP(=O)([O-])OCC[N+](C)(C)C)OCC,-2,
CNCC[C@H](Oc1ccccc1OC)c1ccccc1,-0.76,
C[C@@](N)(Cc1ccc(O)c(O)c1)C(=O)O,2.05,
C[C@H](N=C(NC#N)Nc1ccncc1)C(C)(C)C,-0.722,
CCCCC#Cc1nc(N)c2ncn([C@@H]3O[C@@H](C(=O)NCC)[C@H](O)[C@@H]3O)c2n1,-0.389,
